Assay [1] is described as follows: Cellular Toxicity (caspase-3) Jurkat (AID 655).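 Further: cells exposed to compound for 16 h at 37 °C before reading.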 The conditions noted are these: Jurkat caspase-3 activation, luminescence; caspase-3 activation: at 92.2 µM (top of the series), DMSO = 0%, tamoxifen = 100%. In short, it runs like this: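 Jurkat cells (5000/well) in complete medium exposed 16 h at 37 C; caspase-3/7 activity read by Caspase-Glo luminescence after 20 min at room temperature. Normalized to DMSO and 100 uM tamoxifen; AC50 from Hill fits.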

Assay [2] in a line: Cellular Toxicity (caspase-3) HUV-EC-C (AID 656). The method in brief: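 HUV-EC-C cells (1000/well) in complete medium, compound-treated 16 h at 37 °C; caspase-3/7 activity read by Caspase-Glo 3/7 luminescence. Normalized to DMSO (basal) and 100 uM tamoxifen (100%); AC50 from Hill-equation concentration-response fits.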
The nature of assay [3]: Cellular Toxicity (caspase-3) H-4-II-E (AID 663).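 Further: cells exposed to compound for 16 hr before readout.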 Conditions: Potency: caspase-3 activation. The method in brief:
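Rat hepatoma H-4-II-E cells (1500/well) plated 5 hr, then exposed to compound titrations for 16 hr at 37 °C. Caspase-Glo 3/7 luminescence read after 20 min at RT; data normalized to DMSO and 100 uM tamoxifen, AC50 from Hill fits.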

A short description of assay [4]: MultiTox-Fluor Cytotoxicity Assay - LYMP1-001 - Live Cells (AID 947).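 Further: 0% = DMSO only and full inhibition = tetraoctylammonium bromide control.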
Assay [5] in a line: Cell Viability - LYMP1-002 - Assay at 16 hr (AID 948).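 Further: 0% = DMSO alone and full effect = 92 µM tetraoctylammonium bromide.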 In short, it runs like this:
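LYMP1-002 human lymphoblastoid cells, 2500/well, were treated with compounds for 16 hr at 37 C in complete medium. Viability was read as intracellular ATP by CellTiter-Glo luminescence, and AC50 was derived from a Hill fit to concentration-response data.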

The nature of assay [6]: Cell Viability - LYMP2-015 (AID 971). Further: nearly all actives have a fitted effect of over 55% in size. Further: potency means the concentration at half of the fitted maximal effect. In short, it runs like this: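 Acute toxicity was scored as a concentration-dependent drop in intracellular ATP in lymphoblastoid cells after 24 hr compound exposure in complete medium. Detection used CellTiter-Glo luciferase luminescence.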
Assay [7] can be described thus: Cell Viability - LYMP2-014 (AID 983).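 Further: cells exposed to compound for 24 h at 37 °C; plate controls were DMSO only for no effect and 92 µM tetraoctylammonium bromide for full effect; nearly all actives have a fitted effect of over 50% in size.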 The method in brief:
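Decrease in intracellular ATP after 24 hr treatment at 37 C, measured by luciferase luminescence, indicated cytotoxicity. Concentration-response data were fitted with the standard Hill equation to give AC50.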

A short description of assay [8]: Cell Viability - LYMP2-018 (AID 985).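 Further: compound exposure lasted 24 hr at 37 °C; plate controls were DMSO only for no effect and tetraoctylammonium bromide at 92 µM for full effect; nearly all actives have a fitted effect of over 50% in size.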 The method in brief:
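Acute cytotoxicity is scored as a concentration-dependent drop in intracellular ATP after 24 hr exposure of the lymphoblastoid line in complete culture medium, measured by luciferase luminescence. Potency is expressed as AC50 from Hill modelling.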

The target of assay [9] is Voltage-gated inwardly rectifying potassium channel KCNH2 (Homo sapiens) (UniProt Q12809). The experiment in a line: qHTS Assay for Small Molecule Inhibitors of the Human hERG Channel Activity (AID 588834).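 Further: top concentration of the series differs between compounds; on the % scale 0 is the no-effect control and ±100 the full control effect; lower thallium flux fluorescence means stronger hERG block; nearly all actives have a fitted effect of over 50% in size.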 In short, it runs like this: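 U2OS cells BacMam-transduced with hERG, 2000 cells/well, compound ~10 min at 37 °C before stimulation buffer. FluxOR thallium flux fluorescence read kinetically on FDSS; decrease indicates block; AC50 from Hill fits.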
Sequence of Voltage-gated inwardly rectifying potassium channel KCNH2 (Homo sapiens) (Q12809 whole entry, looked up): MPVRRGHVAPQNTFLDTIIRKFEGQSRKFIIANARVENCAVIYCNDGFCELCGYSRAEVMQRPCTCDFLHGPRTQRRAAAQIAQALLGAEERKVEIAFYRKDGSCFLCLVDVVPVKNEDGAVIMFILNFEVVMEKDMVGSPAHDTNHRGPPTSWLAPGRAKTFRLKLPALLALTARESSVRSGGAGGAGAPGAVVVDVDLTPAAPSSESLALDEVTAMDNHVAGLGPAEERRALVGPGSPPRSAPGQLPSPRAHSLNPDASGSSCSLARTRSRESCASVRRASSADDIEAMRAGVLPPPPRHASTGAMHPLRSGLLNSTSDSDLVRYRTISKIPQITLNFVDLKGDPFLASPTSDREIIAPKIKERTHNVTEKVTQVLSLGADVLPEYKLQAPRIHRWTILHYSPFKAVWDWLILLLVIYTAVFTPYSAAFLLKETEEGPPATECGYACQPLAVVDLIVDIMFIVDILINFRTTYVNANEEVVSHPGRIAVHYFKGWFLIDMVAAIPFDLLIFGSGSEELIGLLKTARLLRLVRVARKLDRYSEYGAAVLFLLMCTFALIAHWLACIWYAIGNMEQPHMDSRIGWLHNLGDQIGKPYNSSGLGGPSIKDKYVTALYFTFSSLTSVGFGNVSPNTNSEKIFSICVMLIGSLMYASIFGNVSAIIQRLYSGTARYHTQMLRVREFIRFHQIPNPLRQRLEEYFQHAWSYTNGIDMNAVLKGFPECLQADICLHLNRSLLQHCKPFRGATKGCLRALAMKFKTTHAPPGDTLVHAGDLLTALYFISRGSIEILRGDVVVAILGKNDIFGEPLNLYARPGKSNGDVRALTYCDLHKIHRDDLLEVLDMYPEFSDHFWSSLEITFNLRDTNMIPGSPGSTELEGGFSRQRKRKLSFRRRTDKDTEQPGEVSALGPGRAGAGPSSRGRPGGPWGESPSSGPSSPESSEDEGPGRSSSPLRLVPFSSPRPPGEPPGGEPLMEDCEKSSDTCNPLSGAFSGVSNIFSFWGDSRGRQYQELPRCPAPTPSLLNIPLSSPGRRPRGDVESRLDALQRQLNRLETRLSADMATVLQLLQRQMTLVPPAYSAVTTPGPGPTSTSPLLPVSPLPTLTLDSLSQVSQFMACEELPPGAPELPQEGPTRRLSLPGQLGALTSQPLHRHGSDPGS
For orientation: Quantitative high-throughput screening tests each substance at several concentrations.

Assay [10] can be described thus: Cell Viability - SK-N-SH (AID 435; calls by dose curve;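 further: potency means the concentration at half of the fitted maximal effect; compound exposure lasted 40 h at 37 °C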). Conditions: SK-N-SH neuroblastoma cell viability qHTS. In short, it runs like this: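 SK-N-SH neuroblastoma cells (1500/well) treated 40 h at 37 °C in complete medium; viability read as cellular ATP by CellTiter-Glo luminescence. Normalized to DMSO and 100 uM tamoxifen; AC50 from Hill fits of qHTS concentration-response.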
Assay [11] deals with Cytochrome P450 3A4 (Homo sapiens) (UniProt P08684). Description: qHTS Assay for Inhibitors and Substrates of Cytochrome P450 3A4 (AID 884). Further: nearly all actives have a fitted effect of over 50% in size. Further: potency means the concentration at half of the fitted maximal effect. In short, it runs like this: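 20 nM human CYP3A4 with 25 uM Luciferin-PPXE (at KM) in 200 mM KPO4, preincubated 10 min with compound; NADPH regeneration started a 60 min RT reaction. Luciferin detected by luminescence, normalized to 57 uM ketoconazole as full inhibition.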
Sequence of Cytochrome P450 3A4 (Homo sapiens) (P08684 whole entry, looked up): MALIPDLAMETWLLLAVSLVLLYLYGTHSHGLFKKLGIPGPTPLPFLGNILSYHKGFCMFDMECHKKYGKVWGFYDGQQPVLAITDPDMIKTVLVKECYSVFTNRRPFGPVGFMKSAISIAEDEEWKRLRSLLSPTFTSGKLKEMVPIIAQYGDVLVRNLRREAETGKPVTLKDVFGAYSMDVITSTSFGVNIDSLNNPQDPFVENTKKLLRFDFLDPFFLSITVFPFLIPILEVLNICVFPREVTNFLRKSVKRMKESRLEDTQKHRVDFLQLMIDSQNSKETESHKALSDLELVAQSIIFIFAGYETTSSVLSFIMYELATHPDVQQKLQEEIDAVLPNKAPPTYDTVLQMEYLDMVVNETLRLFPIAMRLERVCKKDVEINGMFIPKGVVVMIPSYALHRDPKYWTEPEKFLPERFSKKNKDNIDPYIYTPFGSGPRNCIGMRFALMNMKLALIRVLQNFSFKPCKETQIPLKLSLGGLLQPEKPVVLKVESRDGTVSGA

Assay [12] is described as follows: Cell Viability - LYMP2-004 (AID 966).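 Further: plate controls were DMSO only for no effect and tetraoctylammonium bromide control for full effect; nearly all actives have a fitted effect of over 65% in size.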 The method in brief:
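Acute toxicity is scored as a concentration-dependent drop in intracellular ATP, quantified by luciferase luminescence, in human lymphoblastoid cells exposed to compound for 24 hr. AC50 derives from Hill-equation modelling.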

The nature of assay [13]: Cell Viability - LYMP2-019 (AID 973).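 Further: cells exposed to compound for 24 h at 37 °C; 0% = DMSO alone and full effect = 92 µM tetraoctylammonium bromide; nearly all actives have a fitted effect of over 55% in size.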 The method in brief: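 Cells plated at 2500/well and allowed 5 hr at 37 C before compound addition. After 24 hr incubation, CellTiter-Glo reagent was added, plates sat 30 min at room temperature, and luminescence was recorded.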
Assay [14] can be described thus: Cell Viability - LYMP2-007 (AID 979).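 Further: cells exposed to compound for 24 h before reading; nearly all actives have a fitted effect of over 60% in size.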 Further: potency means the concentration at half of the fitted maximal effect. The method in brief:
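Acute toxicity is scored as a concentration-dependent fall in intracellular ATP in human lymphoblastoid cells treated 24 hr at 37 C, measured by luciferase luminescence; Hill-equation modelling yields AC50.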

The nature of assay [15]: Cell Viability - LYMP2-008 (AID 980). Further: nearly all actives have a fitted effect of over 60% in size. Further: potency means the concentration at half of the fitted maximal effect. The method in brief: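 Acute cytotoxicity is scored as concentration-dependent loss of cellular ATP in a human lymphoblastoid line after 24 hr treatment at 37 C. ATP is quantified by luciferase luminescence.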
A short description of assay [16]: Cell Viability - LYMP2-020 (AID 986).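 Further: cells exposed to compound for 24 h at 37 °C; nearly all actives have a fitted effect of over 55% in size.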 Further: potency means the concentration at half of the fitted maximal effect. The method in brief:
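Acute cytotoxicity in a human lymphoblastoid line is scored as a concentration-dependent fall in cellular ATP after 24 hr at 37 C in complete medium. The positive control is tetraoctylammonium bromide, and potency is given as Hill-fit AC50.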

A short description of assay [17]: qHTS assay for small molecule antagonists of retinoid X receptor alpha signaling (AID 588546).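 Further: cells stimulated with 9-cis-retinoic acid as agonist; on the % scale 0 is the no-effect control and ±100 the full control effect.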 The conditions noted are these: HEK293T RXRa-UAS-bla, beta-lactamase ratio, antagonist mode; measured here: W530 green channel, cytotoxicity proxy. The method in brief:
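Beta-lactamase reporter inhibition, read as CCF4 fluorescence ratio (ex 405, em 460/530 nm) after 2 h at RT. HEK293T UAS-bla cells, 2500/well, were stimulated with 9-cis-RA at 500 or 100 nM final alongside test compound for 18 h at 37 C.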

Assay [18] is described as follows: Cell Viability - MRC5 (AID 434; calls by dose curve;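 further: potency means the concentration at half of the fitted maximal effect; potency reflects cytotoxicity seen as loss of intracellular ATP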). Conditions: MRC5 lung fibroblast viability, qHTS. The method in brief:
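MRC5 normal human lung fibroblasts, 1500 cells/well, exposed to compound for 40 hr at 37 C. Cellular ATP was read by CellTiter-Glo luminescence; data normalized to DMSO and 100 uM tamoxifen, with AC50 from Hill fits.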

Assay [19] in a line: Cell Viability - LYMP2-026 (AID 989). In short, it runs like this: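 Concentration-dependent loss of intracellular ATP in human lymphoblastoid cells after 24 hr at 37 C, quantified by luciferase luminescence. AC50 derived from standard Hill equation.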
Assay [20] in a line: Cell Viability - LYMP2-022 (AID 987). Further: nearly all actives have a fitted effect of over 55% in size. Further: potency means the concentration at half of the fitted maximal effect. In short, it runs like this: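 Acute toxicity in a human lymphoblastoid line is scored as decreased intracellular ATP after 24 hr compound treatment at 37 C. ATP is measured by CellTiter-Glo luminescence; curves are fitted with the Hill equation to give AC50.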

Consider 6 molecules from PubChem BioAssay (NCATS).

Where “and” joins values, the source holds several entries; their conditions need not be identical. Equal values may be shown once. Inconclusive results are not listed. Calls of active or inactive are those of the source. Unless noted, the call rests on the fitted dose curve; in most records, active means well fitted curve in the direction sought with a large enough effect; inconclusive means small, poorly fitted or top-dose-only effect, or another doubt; inactive means no such curve, though single readings can be large; an effect the other way counts as inactive or inconclusive.

Take `Oc1cc(Cl)c(Cl)c(Cl)c1`: the caspase-3 activation in [1] was 14.2% (inactive). The molecule was classed as inactive in [2], in [4] and in [5]. In addition, the Potency entry in [3], in assay [6], in [7], in assay [8] and in [9] was “inactive” each time.

`Nc1ccc(-c2ccc(N)c(Cl)c2)cc1Cl`: the Potency was 3.05 µM (active) in assay [10] and 15.8 µM (active) in [11]. The molecule was classed as inactive in [2] and in assay [4]. For the same molecule, the Potency entry in assay [3], in [12], in assay [6], in assay [13], in [14] and in assay [15] was “inactive” in each case. Moreover, the Potency entry in assay [7], in assay [8], in assay [16] and in assay [9] was “inactive” in each case. Further, the max response in [17] is -2.3% and -7.33%.

Regarding `O=[N+]([O-])c1cccc(CCl)c1`, the Potency in assay [18] and in assay [10] was > 92 µM (inactive) in each case. The molecule was classed as inactive in assay [2], in assay [4] and in assay [5]. Also, the Potency result in assay [3], in assay [11], in assay [12], in assay [15], in assay [7] and in assay [19] was “inactive” throughout. Besides, in [9], the Potency result is “inactive”. In addition, the max response in assay [17] came out at 8.94%.

With `Clc1ccc(C(c2ccccc2Cl)C(Cl)(Cl)Cl)cc1` (centres undefined), the Potency in [18] is > 92 µM (inactive). In assay [1], the caspase-3 activation was 5.05% (inactive). Further, the call in [2], in [4] and in assay [5] was inactive. Moreover, the Potency entry in [3], in [11], in [12], in [6], in assay [13] and in [14] was “inactive” each time. Moreover, the Potency entry in assay [15], in assay [7], in [8], in assay [16], in [20] and in assay [19] was “inactive” each time. Further, the max response in assay [17] was 5.48%.

In the case of `[C-]1=CC=CC1.[C-]1=CC=CC1.[Cl-].[Cl-].[Ti+4]`, the molecule was classed as inactive in assay [2] and in [4]. The Potency result in assay [3], in assay [11] and in assay [9] was “inactive” in each case.

As to `BrCC(Br)(Br)Br`, the Potency was > 92 µM (inactive) in assay [10]; 15.8 µM (active) in assay [6]; 12.6 µM (active) in [14]; 39.8 µM (active) in assay [15]; 15.8 µM (active) in assay [16]; 7.94 µM (active) in assay [20]. The result in [2], in [4] and in assay [5] was inactive. Moreover, the Potency result in [3], in assay [11], in [12] and in assay [9] was “inactive” in each case. Besides, the max response in assay [17] worked out at 2.45%.
